According to PubChem BioAssay AID1159580 (chemical genetic matrix, 2015):
Several values for one entry are separate records, joined by “and”; a condition that tells them apart may be missing. Equal entries are not always repeated. Screen size: about 5,500 compounds; about 2,000 (36%) were called active. Another 18% or so got no clear call; they are omitted. Cut-off read from the data, not from the text of the source: active = normalized growth mostly below about 0.91 (no sharp cut-off); inconclusive = no clear call, values can overlap the other calls; inactive = mostly above about 0.92. The list shows a part of the results.

Assay: chemical genetic growth profiling, strain panel (AID 1159580);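 note: tested at 20 µM; growth read once vehicle control cultures reached saturation at 30 °C; 1 = growth at the plate median or of vehicle wells; lower values mean less growth of the strain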
Details: S. cerevisiae deletion strains, growth OD

Measured: normalized growth

CC[C@@]1(O)C[C@H](O)c2c(cc3c(c2O)C(=O)c2c(O)ccc(O)c2C3=O)[C@H]1C(=O)OC
inactive: locus YAL026C, strain drs2, stronger effect = lower value 0.936 | locus YBR021W, strain FUR4, stronger effect = lower value 1.06 | locus YBR023C, strain chs3, stronger effect = lower value 0.924 | locus YBR171W, strain sec66, stronger effect = lower value 1.02 | locus YBR229C, strain ROT2, stronger effect = lower value 0.931 | locus YBR279W, strain paf1, stronger effect = lower value 0.964 | locus YCL069W, strain vba3, stronger effect = lower value 0.993 | locus YCR088W, strain abp1, stronger effect = lower value 0.963 | locus YDL005C, strain med2, stronger effect = lower value 1.01 | locus YDL040C, strain nat1, stronger effect = lower value 0.967 | locus YDR001C, strain nth1, stronger effect = lower value 1 | locus YDR159W, strain sac3, stronger effect = lower value 0.873 | locus YDR297W, strain sur2, stronger effect = lower value 0.94 | locus YDR334W, strain swr1, stronger effect = lower value 1.01 | locus YDR335W, strain msn5, stronger effect = lower value 0.961 | locus YDR392W, strain spt3, stronger effect = lower value 0.799 | locus YEL003W, strain gim4, stronger effect = lower value 0.958 | locus YEL037C, strain rad23, stronger effect = lower value 0.997 | locus YEL061C, strain CIN8 (second series), stronger effect = lower value 1.01 | locus YER110C, stronger effect = lower value 0.98 | locus YER111C, strain swi4, stronger effect = lower value 1.03 | locus YER155C, strain BEM2 (second series), stronger effect = lower value 1.06 | locus YGL078C, strain dbp3, stronger effect = lower value 0.935 | locus YGL167C, strain pmr1, stronger effect = lower value 0.976 | locus YGL173C, strain kem1, stronger effect = lower value 0.906 | locus YGL227W, strain vid30, stronger effect = lower value 1.01 | locus YGL240W, strain doc1, stronger effect = lower value 0.894 | locus YGR252W, strain gcn5, stronger effect = lower value 0.832 | locus YHR013C, strain ard1, stronger effect = lower value 1 | locus YHR030C, strain SLT2, stronger effect = lower value 0.97 | locus YHR079C, strain IRE1, stronger effect = lower value 0.984 | locus YHR142W, strain chs7, stronger effect = lower value 0.883 | locus YJL129C, strain trk1, stronger effect = lower value 0.989 | locus YJL154C, strain vps35, stronger effect = lower value 0.996 | locus YJL168C, strain set2, stronger effect = lower value 0.942 | locus YJR066W, strain TOR1, stronger effect = lower value 0.941 | locus YKR026C, strain gcn3, stronger effect = lower value 0.994 | locus YKR091W, strain srl3, stronger effect = lower value 1 | locus YLL001W, strain dnm1, stronger effect = lower value 0.953 | locus YLL026W, stronger effect = lower value 0.956 | locus YLL041C, strain sdh2, stronger effect = lower value 0.982 | locus YLR102C, strain apc9, stronger effect = lower value 0.984 | locus YLR113W, strain HOG1, stronger effect = lower value 0.971 | locus YLR342W, strain FKS1 (second series), stronger effect = lower value 0.857 | locus YLR342W, strain FKS1, stronger effect = lower value 0.958 | locus YLR357W, strain rsc2, stronger effect = lower value 1.01 | locus YLR370C, strain arc18, stronger effect = lower value 0.96 | locus YLR371W, strain rom2, stronger effect = lower value 0.991 | locus YLR384C, strain iki3, stronger effect = lower value 1.02 | locus YML120C, strain ndi1, stronger effect = lower value 0.962 | locus YMR125W, strain sto1, stronger effect = lower value 1.08 | locus YMR129W, stronger effect = lower value 0.997 | locus YMR205C, strain PFK2, stronger effect = lower value 0.983 | locus YMR231W, strain pep5, stronger effect = lower value 1.01 | locus YMR307W, strain GAS1, stronger effect = lower value 0.641 | locus YNL071W, strain lat1, stronger effect = lower value 0.932 | locus YNL183C, strain NPR1, stronger effect = lower value 0.929 | locus YNL322C, strain KRE1 (second series), stronger effect = lower value 0.919 | locus YNR049C, strain mso1, stronger effect = lower value 0.976 | locus YOL012C, strain htz1 0.287 | locus YOR001W, strain rrp6, stronger effect = lower value 0.943 | locus YOR080W, strain dia2, stronger effect = lower value 0.941 | locus YOR231W, strain MKK1, stronger effect = lower value 0.981 | locus YOR265W, strain rbl2, stronger effect = lower value 0.938 | locus YOR290C, strain snf2, stronger effect = lower value 0.911 | locus YOR316C, strain cot1, stronger effect = lower value 1 | locus YPL078C, strain atp4, stronger effect = lower value 0.961 | locus YPL240C, strain hsp82, stronger effect = lower value 0.979 | locus YPL256C, strain CLN2, stronger effect = lower value 0.995 | locus YPR119W, strain clb2, stronger effect = lower value 0.952
0.21 (active) and 0.986 (inactive): locus YJL095W, strain BCK1, stronger effect = lower value
active: locus YAL013W, strain DEP1, stronger effect = lower value 0.495 | locus YAL021C, strain ccr4, stronger effect = lower value 0.768 | locus YAL030W, strain snc1, stronger effect = lower value 0.908 | locus YBL061C, strain skt5, stronger effect = lower value 0.89 | locus YBR009C, strain hhf1, stronger effect = lower value 0.805 | locus YBR231C, strain swc5, stronger effect = lower value 0.751 | locus YCL011C, strain gbp2, stronger effect = lower value 0.874 | locus YCL016C, strain dcc1, stronger effect = lower value 0.607 | locus YCL029C, strain bik1, stronger effect = lower value 0.873 | locus YDL035C, strain GPR1, stronger effect = lower value 0.779 | locus YDL074C, strain BRE1, stronger effect = lower value 0.588 | locus YDL101C, strain DUN1, stronger effect = lower value 0.659 | locus YDL134C, strain PPH21, stronger effect = lower value 0.622 | locus YDL185W, strain tfp1, stronger effect = lower value 0.774 | locus YDL192W, strain arf1, stronger effect = lower value 0.735 | locus YDR069C, strain doa4, stronger effect = lower value 0.896 | locus YDR101C, strain arx1, stronger effect = lower value 0.848 | locus YDR137W, strain rgp1, stronger effect = lower value 0.707 | locus YDR150W, strain NUM1, stronger effect = lower value 0.879 | locus YDR162C, strain NBP2, stronger effect = lower value 0.414 | locus YDR195W, strain ref2 1.28 [resistant] | locus YDR318W, strain mcm21, stronger effect = lower value 0.861 | locus YDR388W, stronger effect = lower value 0.811 | locus YDR502C, strain sam2, stronger effect = lower value 0.7 | locus YEL061C, strain CIN8, stronger effect = lower value 0.7 | locus YER015W, strain faa2, stronger effect = lower value 0.894 | locus YER016W, strain bim1, stronger effect = lower value 0.909 | locus YER155C, strain BEM2, stronger effect = lower value 0.638 | locus YER167W, strain BCK2, stronger effect = lower value 0.713 | locus YFR010W, strain ubp6, stronger effect = lower value 0.894 | locus YGL086W, strain mad1, stronger effect = lower value 0.718 | locus YGL248W, strain PDE1, stronger effect = lower value 0.682 | locus YGL253W, strain hxk2, stronger effect = lower value 0.825 | locus YGR135W, strain pre9, stronger effect = lower value 0.818 | locus YHR027C, strain rpn1, stronger effect = lower value 0.713 | locus YHR079C, strain IRE1 (second series), stronger effect = lower value 0.856 | locus YHR094C, strain hxt1, stronger effect = lower value 0.88 | locus YHR129C, strain ARP1, stronger effect = lower value 0.638 | locus YHR200W, strain rpn10, stronger effect = lower value 0.771 | locus YIL066C, strain RNR3, stronger effect = lower value 0.421 | locus YIL073C, strain SPO22, stronger effect = lower value 0.593 | locus YIL125W, strain kgd1, stronger effect = lower value 0.861 | locus YIR030C, strain dcg1, stronger effect = lower value 0.908 | locus YJL092W, strain hpr5, stronger effect = lower value 0.734 | locus YJL095W, strain BCK1 (second series), stronger effect = lower value 0.912 | locus YJL115W, strain asf1, stronger effect = lower value 0.394 | locus YJL134W, strain LCB3, stronger effect = lower value 0.905 | locus YJL164C, strain tpk1, stronger effect = lower value 0.887 | locus YJL166W, strain qcr8, stronger effect = lower value 0.838 | locus YJL187C, strain SWE1 (second series), stronger effect = lower value 0.344 | locus YJR043C, strain POL32, stronger effect = lower value 0.696 | locus YKL009W, strain mrt4, stronger effect = lower value 1.54 [resistant] | locus YKL085W, strain MDH1 (second series), stronger effect = lower value 0.818 | locus YKL085W, strain MDH1, stronger effect = lower value 0.818 | locus YKL160W, strain elf1, stronger effect = lower value 0.9 | locus YKR001C, strain vps1, stronger effect = lower value 0.354 | locus YLR027C, strain aat2, stronger effect = lower value 0.869 | locus YLR039C, strain RIC1, stronger effect = lower value 0.395 | locus YLR058C, strain SHM2, stronger effect = lower value 0.643 | locus YLR221C, strain rsa3, stronger effect = lower value 0.901 | locus YLR258W, strain gsy2, stronger effect = lower value 0.9 | locus YLR262C, strain YPT6 (second series), stronger effect = lower value 0.795 | locus YLR268W, strain sec22, stronger effect = lower value 0.545 | locus YLR320W, strain mms22, stronger effect = lower value 0.216 | locus YLR418C, strain cdc73, stronger effect = lower value 0.56 | locus YML016C, strain PPZ1, stronger effect = lower value 0.815 | locus YML032C, strain rad52, stronger effect = lower value 0.175 | locus YML124C, strain tub3, stronger effect = lower value 0.808 | locus YMR058W, strain fet3, stronger effect = lower value 0.815 | locus YMR078C, strain ctf18, stronger effect = lower value 0.335 | locus YMR223W, strain ubp8, stronger effect = lower value 0.602 | locus YNL067W, strain RPL9B, stronger effect = lower value 0.691 | locus YNL209W, strain ssb2, stronger effect = lower value 0.895 | locus YNL233W, strain BNI4, stronger effect = lower value 0.511 | locus YNL248C, strain rpa49, stronger effect = lower value 0.706 | locus YNL250W, strain rad50, stronger effect = lower value 0.144 | locus YNL271C, strain bni1, stronger effect = lower value 0.885 | locus YNL298W, strain CLA4, stronger effect = lower value 0.891 | locus YNL307C, strain MCK1, stronger effect = lower value 0.785 | locus YNL322C, strain KRE1, stronger effect = lower value 0.751 | locus YNR052C, strain pop2, stronger effect = lower value 0.666 | locus YOL147C, strain pex11, stronger effect = lower value 0.802 | locus YOR061W, strain CKA2, stronger effect = lower value 0.793 | locus YOR069W, strain VPS5, stronger effect = lower value 0.577 | locus YOR070C, strain gyp1, stronger effect = lower value 0.877 | locus YOR083W, strain WHI5, stronger effect = lower value 0.806 | locus YOR106W, strain vam3, stronger effect = lower value 0.593 | locus YOR136W, strain idh2, stronger effect = lower value 0.877 | locus YOR144C, strain elg1, stronger effect = lower value 0.812 | locus YOR184W, strain ser1, stronger effect = lower value 0.426 | locus YOR270C, strain vph1, stronger effect = lower value 0.409 | locus YPL051W, strain arl3, stronger effect = lower value 0.685 | locus YPL055C, strain LGE1, stronger effect = lower value 0.146 | locus YPL106C, strain sse1, stronger effect = lower value 1.21 [resistant] | locus YPR141C, strain kar3, stronger effect = lower value 0.912 | locus YPR163C, strain tif3, stronger effect = lower value 0.72 | locus YPR167C, strain met16, stronger effect = lower value 0.597 | strain wtn01, stronger effect = lower value 0.703
